Bioassay records from PubChem.
Shown are actives, neighbours in structure and some others; about 19% of the full set was active somewhere.
HT1080-NT tox: kills 2HG-producing HT-1080-NT fibrosarcoma cells | HT-1080-NT fibrosarcoma viability, CellTiter-Glo ATP luminescence, 48 h | Potency, µM (highest dose often 46.1 µM), without a hit: top-dose activity, negative = less viability, hits mostly cytotoxic | actives 1.6% (n = 360,000) | AID 686970;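 further: NT is the 2HG producing partner of a matched IDH1 knockdown line; potency means the concentration at half of the fitted maximal effect; 0% = DMSO-treated cells and -100% = media-only wells without cells; nearly all actives have a fitted effect of over 55% in size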
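Compounds were tested in concentration-response format on HT-1080-NT cells for 48 hours at 37 degrees C. Cell viability came from CellTiter-Glo luminescence; curves were classified by r2, response magnitude and activity.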
HT1080 IDH1KD tx: toxicity to HT-1080 IDH1 knockdown cells (counter line); actives 2% (n = 360,000); Potency, µM (doses to about 46.1 µM), inactives show at the highest dose activity, negative = toxicity, hits mostly cytotoxic; HT-1080 IDH1 knockdown viability, ATP luminescence, 48 h;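 further: potency means the concentration at half of the fitted maximal effect; 0% = DMSO wells and -100% = cell-free medium wells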
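% activity derives from luminescence (CellTiter-Glo), normalised to DMSO and no-cell wells. HT-1080-IDH1KD cells, 750/well, had 48 h compound exposure at 37 °C.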
DT40 TDP1 CPT: growth inhibition of DT40 Tdp1-/-;hTDP1 cells with camptothecin (screen for TDP1 inhibitors); AID 686979; actives 12% (n = 420,000); Potency, µM (series often up to 46.2 µM), for inactives: at the top dose activity change, negative = growth inhibition, actives largely listed as inhibitors; chicken DT40 Tdp1-/-;hTDP1 cells + 20 nM CPT, ATP luminescence, 48 h; further: potency means the concentration at half of the fitted maximal effect; nearly all actives have a fitted effect of over 55% in size
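Chicken DT40 Tdp1-/- cells complemented with human TDP1, 400 cells/well, exposed to compounds plus 20 nM camptothecin for at least 48 h at 37 C; viability read as ATP content by CellTiter-Glo luminescence.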
DT40 TDP1 no CPT: qHTS for Inhibitors of human tyrosyl-DNA phosphodiesterase 1 (TDP1): qHTS in cells in absence of CPT. DT40 Tdp1-/- hTDP1 cells, no CPT, ATP luminescence, 48 h. actives 15% (n = 420,000). AID 686978, 2013. Potency, µM (titrated, usually from 46.2 µM), inactives show at the highest dose activity change, negative = growth inhibition, usual class: inhibitors; further: potency means the concentration at half of the fitted maximal effect; nearly all actives have a fitted effect of over 55% in size
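Growth of hTDP1-complemented DT40 Tdp1-knockout cells is measured by ATP luminescence after at least 48 hr compound exposure at 37 °C, with DMSO substituting for the 20 nM CPT used in the parallel screen.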
IL1B secr inh: inflammasome signaling inhibition, IL-1 beta readout; actives 4.7% (n = 360,000); THP-1 LPS/ATP IL-1B secretion, AlphaLISA, 16 h; stronger effect = lower value; activity change, % at 57.5 µM; in the data active means activity change below about -50%; inconclusive means mostly about -30% to -49%
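Secreted IL-1B measured by AlphaLISA bead assay after 16 h compound exposure of THP-1 cells; compounds (final up to 57.5 uM) added 1 h before LPS (250 ng/mL) and ATP (1.25 mM) stimulation; lower signal means less secretion.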
* = called active by the depositor; [ ] = remark or other dose. Unless noted, the call rests on the fitted dose curve; in most records, active means well fitted curve in the direction sought with a large enough effect; inconclusive means small, poorly fitted or top-dose-only effect, or another doubt; inactive means no such curve, though single readings can be large; an effect the other way counts as inactive or inconclusive. Unless noted, on the % scale 0 is the no-effect control and ±100 the full control effect.

CCSc1ccc(C(=O)Nc2ccc(-c3nc4ccc(C)cc4s3)cc2)cc1 was read as DT40 TDP1 CPT -2.9% and DT40 TDP1 no CPT inconclusive.
`CCn1c(/C=C/N(C(C)=O)c2ccccc2)[n+](CC)c2ccc(Cl)cc21` gave HT1080-NT tox 9.6%, HT1080 IDH1KD tx 4.6%, DT40 TDP1 CPT 16.4µM*, DT40 TDP1 no CPT 14.6µM* and IL1B secr inh 12.6.
For COc1cc(C(=O)NC2CCCc3c2cnn3-c2ccccc2F)cc(OC)c1OC (centres undefined) the results were HT1080-NT tox -21.4%, HT1080 IDH1KD tx -24.7%, DT40 TDP1 CPT 10.3µM*, DT40 TDP1 no CPT 2.91µM* and IL1B secr inh -21.4.
CC(C)n1nc(C(=O)Nc2nc3ccc(S(C)(=O)=O)cc3s2)c2ccccc2c1=O was read as HT1080-NT tox -3.4%, HT1080 IDH1KD tx -6.3%, DT40 TDP1 CPT -13.7%, DT40 TDP1 no CPT -14.3% and IL1B secr inh 4.0.
`CC(C)c1ccc(CN2CCC(n3nccc3NC(=O)C3CCCC3)CC2)cc1` gave HT1080-NT tox -28.2%, HT1080 IDH1KD tx -19.9%, DT40 TDP1 CPT inconclusive, DT40 TDP1 no CPT inconclusive and IL1B secr inh -19.5.
O=C(Cn1ccc2ccccc2c1=O)NCCC(=O)N1CCN(c2ccccc2)CC1 was read as HT1080-NT tox -1.9%, HT1080 IDH1KD tx 2.9%, DT40 TDP1 CPT -5.6%, DT40 TDP1 no CPT -11.1% and IL1B secr inh -2.9.
Screening CCOC(=O)N1CCN(Cc2ccc3c(c2)CN(C(=O)c2sc(C)nc2C)CCO3)CC1 returned DT40 TDP1 CPT -8.4%[9.04 µM] and DT40 TDP1 no CPT 16.4µM*.
`Cc1ccc(S(=O)(=O)N(C)C)cc1NC(=S)Nc1cccc2ccccc12` gave HT1080-NT tox -2.2%, HT1080 IDH1KD tx -2.9%, DT40 TDP1 CPT inconclusive, DT40 TDP1 no CPT inconclusive and IL1B secr inh 28.5.
For Cc1ccccc1Nc1nc(N)nc(CN2CCN(C(=O)c3ccccc3)CC2)n1 the results were HT1080-NT tox -14.8%, HT1080 IDH1KD tx -2.2%, DT40 TDP1 CPT -7.3%, DT40 TDP1 no CPT 3.0% and IL1B secr inh 11.6.
Cc1cc(Nc2ccccc2)n(C(=O)c2ccc(Cl)cc2)n1 was read as HT1080-NT tox 15.5%, HT1080 IDH1KD tx inconclusive, DT40 TDP1 CPT -10.2%, DT40 TDP1 no CPT -17.3% and IL1B secr inh 15.0.
Screening Cc1oc(-c2ccccc2F)nc1CS(=O)(=O)CC(=O)NCc1ccccc1Cl returned HT1080-NT tox 0.0%, HT1080 IDH1KD tx -5.1%, DT40 TDP1 CPT inconclusive, DT40 TDP1 no CPT -25.8% and IL1B secr inh 70.4.
For CC1(c2nnc(-c3cccc(Cl)c3)o2)CC(c2ccc(OC(F)(F)F)cc2)=NO1 (centres undefined) the results were HT1080-NT tox 10.8%, HT1080 IDH1KD tx 10.3%, DT40 TDP1 CPT -14.9%, DT40 TDP1 no CPT -19.6% and IL1B secr inh 7.1.
COCc1ccc(C(=O)N2CCOc3ccc(CN4CCN(c5ccc(F)cc5)CC4)cc3C2)o1 was read as DT40 TDP1 CPT 20.6µM* and DT40 TDP1 no CPT 20.6µM*.
Screening CCN(Cc1ccccc1)C1CCN(Cc2ccccc2)CC1 returned HT1080-NT tox 3.1%, HT1080 IDH1KD tx 1.0%, DT40 TDP1 CPT -3.4%, DT40 TDP1 no CPT 5.7% and IL1B secr inh inconclusive.
`CCOc1ccccc1CNC(=O)c1cccc(NC(=O)c2nsc3ccccc23)c1` gave DT40 TDP1 CPT 5.8µM* and DT40 TDP1 no CPT 5.17µM*.
O=C(CCSc1nc(-c2ccco2)cc(C(F)(F)F)n1)N1CCN(c2ccccc2)CC1 was read as HT1080-NT tox -19.4%, HT1080 IDH1KD tx -10.2%, DT40 TDP1 CPT inconclusive, DT40 TDP1 no CPT 20.6µM* and IL1B secr inh -2.5.
Screening CC(O)(c1cccc(F)c1)c1nc(-c2cc3ccccc3o2)cs1 (centres undefined) returned HT1080-NT tox inconclusive, HT1080 IDH1KD tx inconclusive, DT40 TDP1 CPT inconclusive, DT40 TDP1 no CPT 23.1µM* and IL1B secr inh 27.0.
For CN(C)S(=O)(=O)c1ccc(C(=O)Nc2nnc(-c3cccs3)o2)cc1 the results were HT1080-NT tox -28.8%, HT1080 IDH1KD tx inconclusive, DT40 TDP1 CPT 13µM*, DT40 TDP1 no CPT 23.1µM* and IL1B secr inh 22.5.
Screening O=C(Nn1cnnc1)c1ccc(Cl)cc1[N+](=O)[O-] returned HT1080-NT tox 1.6%, HT1080 IDH1KD tx 0.4%, DT40 TDP1 CPT 6.2%, DT40 TDP1 no CPT 2.1% and IL1B secr inh 27.8.
COc1ccccc1CNC(=O)c1cc(C(C)=O)c[nH]1 was read as HT1080-NT tox 14.9%, HT1080 IDH1KD tx 20.7%, DT40 TDP1 CPT 3.6%, DT40 TDP1 no CPT 17.6% and IL1B secr inh 0.6.
Screening CC(NC(=O)Cc1ccccc1)C(c1ccccc1)N1CCOCC1 (centres undefined) returned HT1080-NT tox 0.8%, HT1080 IDH1KD tx 12.9%, DT40 TDP1 CPT -15.2%, DT40 TDP1 no CPT -16.2% and IL1B secr inh -64.2*.
COc1ccc(Br)cc1CNc1ccc2[nH]c(=O)[nH]c2c1 was read as HT1080-NT tox -19.4%, HT1080 IDH1KD tx -18.0%, DT40 TDP1 CPT -31.5%, DT40 TDP1 no CPT -29.3% and IL1B secr inh -60.9*.
`Nc1ccc(O)c(-c2nc3ccccc3s2)c1` gave HT1080-NT tox -8.4%, HT1080 IDH1KD tx -1.5%, DT40 TDP1 CPT 13µM*, DT40 TDP1 no CPT 16.4µM* and IL1B secr inh -6.7.
`CCN1CCN(C(=O)c2ccc(Cn3c(=O)[nH]c4cc(OC)c(OC)cc4c3=O)cc2)CC1` gave HT1080-NT tox -3.2%, HT1080 IDH1KD tx -4.9%, DT40 TDP1 CPT -18.8%, DT40 TDP1 no CPT -21.4% and IL1B secr inh 12.4.
Cc1cc(C(=O)NCCc2ccccc2)c2cc(F)ccc2n1 was read as HT1080-NT tox 2.6%, HT1080 IDH1KD tx 7.0%, DT40 TDP1 CPT -27.6%, DT40 TDP1 no CPT inconclusive and IL1B secr inh 7.4.
For COc1ccc(Cn2c(-c3ccccc3)nc3c(c(=O)c4ccccc4n3C)c2=O)cc1 the results were HT1080-NT tox 4.6%, HT1080 IDH1KD tx 9.3%, DT40 TDP1 CPT inconclusive, DT40 TDP1 no CPT inconclusive and IL1B secr inh 5.9.
`CCNC(=O)C1(C)CCN(C(=O)c2ccc(C(F)(F)F)cc2)C1` (centres undefined) gave HT1080-NT tox 20.4%, HT1080 IDH1KD tx 13.0%, DT40 TDP1 CPT -9.7%, DT40 TDP1 no CPT -1.4% and IL1B secr inh 25.0.
Screening CCc1ncc(CN2CCCC(C(=O)Nc3cccc(-c4ccc(F)cc4)c3)C2)cn1 (centres undefined) returned HT1080-NT tox -11.5%, HT1080 IDH1KD tx -1.4%, DT40 TDP1 CPT 23.1µM*, DT40 TDP1 no CPT 16.4µM* and IL1B secr inh -12.4.
